Rows were chosen to be rich in hits. Some 1.6% of all compounds tested hit in one or more screens of this group.
MLLE-PAM2 inh: inhibitors of PABP1 MLLE–PAM2 peptide binding, primary screen, biochemical, fluorescence polarization, FITC-PAM2, GST-MLLE; Polyadenylate-binding protein 1 (Homo sapiens), P11940; 360,000 compounds, 0.36% hits; inhibition, % at 20 µM; in the data active means inhibition above about 35%, passing the limit was not always enough;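 further: plate controls were DMSO wells with GST-MLLE for no effect and wells lacking GST-MLLE protein for full effect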
Target sequence (P11940 whole entry, looked up): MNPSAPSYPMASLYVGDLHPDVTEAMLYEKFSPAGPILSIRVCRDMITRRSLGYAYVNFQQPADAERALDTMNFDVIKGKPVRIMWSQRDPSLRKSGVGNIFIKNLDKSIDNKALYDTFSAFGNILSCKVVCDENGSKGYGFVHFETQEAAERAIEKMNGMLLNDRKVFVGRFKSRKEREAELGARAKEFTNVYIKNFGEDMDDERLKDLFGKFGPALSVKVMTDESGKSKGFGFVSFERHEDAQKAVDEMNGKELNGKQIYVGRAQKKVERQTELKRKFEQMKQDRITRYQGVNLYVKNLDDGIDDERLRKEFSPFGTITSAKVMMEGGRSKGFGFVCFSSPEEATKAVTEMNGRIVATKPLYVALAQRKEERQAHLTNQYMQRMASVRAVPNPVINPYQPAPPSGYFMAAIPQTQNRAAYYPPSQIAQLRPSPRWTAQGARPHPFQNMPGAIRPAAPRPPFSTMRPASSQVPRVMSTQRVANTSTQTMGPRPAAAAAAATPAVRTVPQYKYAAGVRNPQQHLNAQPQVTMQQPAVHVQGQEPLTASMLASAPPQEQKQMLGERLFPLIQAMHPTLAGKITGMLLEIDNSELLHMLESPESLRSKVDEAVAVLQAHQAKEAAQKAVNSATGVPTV
PABP polyA inh: PABP poly(A) RNA binding inhibitors, primary screen, biochemical, fluorescence polarization, uHTS; inhibition, % at 35 µM; 290,000 compounds, 1% hits; AID 2014, 2009;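 further: calls also rest on retests at 20 µM and on dose response follow-up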
PERK inhibitor: block of dimerizer-induced PERK translation repression, primary screen, PERK inhibitor project, CHO PERK-DD cells, SEAP luminescence, HTS | 220,000 compounds, 0.17% hits | inhibition, % at 5.6 µM | Eukaryotic translation initiation factor 2-alpha kinase 3 (Homo sapiens), Q9NZJ5 | CHO PERK-DD fusion, SEAP luminescence translation reporter;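 active means inhibition above the mean inhibition of all tested compounds plus 3 SD, set separately per screening campaign, cut at about 2.9% in these data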;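 further: PERK kinase domain activated by AP20187 dimerizer at 100 nM; 0% = DMSO with dimerizer and 100% = rapamycin at 8.4 µM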
eIF4E-4G inh: eIF4E–eIF4G protein interaction inhibitors, primary screen, biochemical, uHTS, TR-FRET, eIF4GI fragment; Eukaryotic translation initiation factor 4E (Mus musculus) + Eukaryotic translation …; TR-FRET eIF4E-eIF4GI(517-606) binding, 2 h; inhibition, % at 21.7 µM; 220,000 compounds, 0.37% hits;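 active means inhibition above about 30%, limit read from the data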;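 further: 0% = full FRET control wells and 100% = background wells lacking eIF4GI fragment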
eIF4H FP inh: human eIF4H binding inhibitors, primary screen, translation initiation inhibitor project, biochemical, uHTS, fluorescence polarization | eIF4H fluorescence polarization binding assay | inhibition, % at 35 µM | 290,000 compounds, 0.94% hits | AID 2012, 2009;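 further: calls also rest on retests at 20 µM and on dose response follow-up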
Active calls of the source: *; i = inactive; u = inconclusive; x = no result given; + = active, no number; [ ] = dose if it differs, or a comment. Unless noted, how the calls were made is not given here.

SMILES	MLLE-PAM2 inh	PABP polyA inh	PERK inhibitor	eIF4E-4G inh	eIF4H FP inh
Cc1cc(=O)[nH]c(SCC(=O)c2ccccc2)c1C#N	-66	69*	1	-4	81*
COc1ccc(C)c2sc(=NC(=O)c3ccccc3)n(C)c12	-9	-3	1	3	-2
Cc1cc(C)c2nc(N3C(=O)C(O)=C(C(=O)c4ccco4)C3c3ccco3)sc2c1 (stereo unspecified)	4	37	x	x	66*
O=C(NC(=S)Nc1ccc(S(=O)(=O)N2CCCC2)cc1)C1CC1	14	63*	2	-1	-8
O=[N+]([O-])c1cc2oc3c(c2c(C=NCc2ccncc2)c1O)CCCC3	14	+	0	13	102
O=C(COC(=O)C1CCCC1)Nc1cccc(Cl)c1Cl	9	x	x	x	x
Oc1ccc(C=Nc2ccc3ncccc3c2)c(O)c1	x	62*	1	0	81*
Cc1nnc(NC(=O)CSc2ccc(-c3ccco3)nn2)s1	37	-12	1	13	105
Cn1c(SCC(=O)NC(=O)NCc2ccco2)nnc1-c1ccccc1	0	37*	0	-11	92*
Cc1csc(SCC(=O)c2cc(C)n(Cc3cccs3)c2C)n1	24	-6	0	0	6
COc1ccc(CCNCC(=O)Nc2ccc(C)c(S(=O)(=O)N(C)C)c2)cc1	-3	68*	0	-2	+
CCS(=O)(=O)NC(C)C(c1cccs1)N1CCN(C)CC1 (stereo unspecified)	6	-1	1	8	1
O=C1/C(=C/c2cccs2)CCC/C1=C\c1cccs1	-20	53*	x	x	72*
COc1ccc(-c2nnc(NC(=O)Cc3ccccc3)s2)c(OC)c1	4	5	-1	-1	2
Cc1ccc(S(=O)(=O)CCSc2cccc(C(=O)O)c2)cc1	44*	9	x	x	5
CCCCn1c(=O)nc2n(-c3ccccc3C)c3ccccc3cc-2c1=O	-32	-8	0	12	4
O=C1c2ccc3c4c(ccc(c24)C(=O)N1CCCCO)C(=O)N(CCCCO)C3=O	64*	-6	1	7	u
CN(CC(=O)Nc1cccc(F)c1)CC(=O)N1CCCCC1	-7	x	x	x	x
CCN1c2ccccc2N(C)C1(C)c1ccccc1 (stereo unspecified)	24	6.9*	0	43*[fluorescence artefact?]	84*
COc1ccc(C)cc1NC(=O)C(OC(=O)C1CC1)c1ccccc1 (stereo unspecified)	6	-1	0	-2	2
CC1(C)NC(=O)N(CCCCOc2ccc3ccccc3c2Cl)C1=O	-11	5	-1	7	5
COC(=O)CCCC1=CC2=CC(=O)C(C)(OC(=O)c3cccs3)C(=O)C2=CN1CCN1CCOCC1 (stereo unspecified)	23	64*	x	3	115
C1CCN(c2nc3nonc3nc2N2CCCCC2)CC1	9	14	0	0	0
CCCNC(=O)c1ccc2c(=O)c(O)c(-c3cccc(Br)c3)[nH]c2c1	8	14	x	-9	18
N#Cc1c(NC(=O)c2ccco2)sc2c1CCC2	17	49*	x	x	74*
SMILES	MLLE-PAM2 inh	PABP polyA inh	PERK inhibitor	eIF4E-4G inh	eIF4H FP inh
O=C(NC(=S)Nc1ccc2c(c1)OCCO2)c1ccccc1	38*	-10	-2	3	0
CC(=O)Nc1sc(NC(=O)c2ccccc2)nc1-c1cccs1	11	2	0	6	2
CC(=O)c1c(C(=O)O)c2ccccc2[nH]c1=O	-8	2	0	92*	5
CCOC(=O)N1CCN(S(=O)(=O)c2c(C)nn(C)c2C)CC1	0	-11	0	-11	-3
O=C(Nc1sc2c(c1C(=O)O)CCC2)C(=O)N1CCOCC1	11	23*	x	x	86*
O=S1(=O)CC(O)C(Nc2ccc(Cl)cc2)C1 (stereo unspecified)	7	-2	1	4	-3
COc1ccc(CC(=O)Nc2ccc(-c3nnc(-c4ccccc4)o3)cc2)cc1OC	-20	-66	1	33*	-48
CC(C)c1ccc(O)c(NC(=S)NC(=O)CCc2ccccc2)c1	43*	-1	0	-1	12
Cc1oc2c(C)c(O)ccc2c(=O)c1N1C(=O)c2ccccc2C1=O	-7	-6	0	16	-8
COc1cccc(/C=N/NC(=S)Nc2cccnc2)c1	32	u	0	0	-10
O=C(Nc1cccc2ccccc12)c1ccc(Br)o1	13	0	0	47*	-3
NC(=O)c1ccc2c(c1)S(=O)(=O)c1ccccc1C2=O	0	23	2	4	15
O=c1cc(CSc2nnc(-c3cccs3)n2Cc2ccccc2)nc2sc3ccccc3n12	-104	17	0	-7	46
Cc1cccc(NCN2C(=O)c3ccncc3C2=O)n1	-17	11	0	5	-14
CCOc1cc(C2Nc3cccc4cccc(c34)N2)ccc1O	6	30	2	9	47
O=C(O)c1ccc(/C=N/NC(=O)c2ccc(CN3c4cccc5cccc(c45)S3(=O)=O)cc2)cc1	-8	18	1	-6	59*
Cc1ccc(-n2c(C)nc3c(cnn3-c3ccc(C)c(C)c3)c2=O)cc1C	-8	-4	-1	-4	-11
Cc1ccc(S(=O)(=O)Cc2ccc(C(=O)O)o2)cc1	22	58*	1	14	86*
C/C(=N\NC(=S)NCc1ccccc1)c1cccc(Br)c1	23	28	1	-1	-5
CC(C)Sc1nc(C(F)(F)F)cc(=O)n1-c1ccccc1	2	-7	3.0*	1	-1
Cc1cc(C(=O)CSc2nc(N)cc(N)n2)c(C)n1-c1cccc(C(F)(F)F)c1	-14	-3	0	1	56*
O=C(CCCc1ccccc1)Nc1ccccc1C(F)(F)F	-9	13	x	x	-7
Cc1cccc(NC(=O)CN2C(=O)N/C(=C/c3ccc(C)o3)C2=O)c1	-9	-12	0	-2	15
Cc1cc2n(n1)C(c1ccc(N(C)C)cc1)Nc1ccccc1-2 (stereo unspecified)	2	13	-1	4	-1
CCc1nonc1NC(=O)COc1ccc(Cl)c(C)c1	-3	x	x	x	x
COc1cccc(Nc2ccc(N3CCCCC3)cc2)c1OC	60*	x	x	x	x
CC(=O)Nc1ccc(SCC(=O)NC(=O)c2ccccc2Br)cc1	44*	x	x	x	x
Cc1nn2c(-c3ccccc3)ccnc2c1Br	-4	10	x	x	6

Screening data: PubChem BioAssay, several laboratories
